Cruzain noTriton: qHTS Assay for Promiscuous and Specific Inhibitors of Cruzain (without detergent). Cruzipain (Trypanosoma cruzi), P25779. 200,000 tested, 2.3% active. Potency, µM, inactives show max response, negative = inhibition, actives largely listed as inhibitors. purified cruzain, Z-FR-AMC fluorescence, no detergent. AID 1476, 2009;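 note: plate controls were enzyme without inhibitor for no effect and buffer without enzyme for full effect; nearly all actives have a fitted effect of over 40% in size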
Target sequence (P25779 123-467 limits assumed): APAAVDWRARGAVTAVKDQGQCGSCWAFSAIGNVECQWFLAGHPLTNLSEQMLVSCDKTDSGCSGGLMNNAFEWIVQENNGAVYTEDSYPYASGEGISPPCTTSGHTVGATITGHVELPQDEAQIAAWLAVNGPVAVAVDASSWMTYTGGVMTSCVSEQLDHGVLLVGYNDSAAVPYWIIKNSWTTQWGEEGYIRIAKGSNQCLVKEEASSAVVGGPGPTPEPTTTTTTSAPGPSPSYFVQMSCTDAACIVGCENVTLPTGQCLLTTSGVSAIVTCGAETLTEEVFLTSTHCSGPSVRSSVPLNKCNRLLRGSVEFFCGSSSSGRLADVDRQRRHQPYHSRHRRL
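Purified cruzain at 1.5 nM, pre-incubated 15 min with compound at room temperature in 100 mM sodium acetate pH 5.5, 5 mM DTT, 0.00005% Triton X-100. Reaction started with 2 uM Z-FR-AMC; AMC fluorescence increase over 60 s gives rate.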
Cruzain inh Det: qHTS Assay for Promiscuous and Specific Inhibitors of Cruzain (with detergent); purified cruzain, Z-FR-AMC fluorescence, 0.01% Triton; 200,000 tested, 0.43% active; AID 1478, 2009; Potency, µM, for the others: max response, negative = inhibition, most hits filed as inhibitors;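 note: plate controls were neutral wells for no effect and buffer without enzyme for full effect; nearly all actives have a fitted effect of over 40% in size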
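Compounds were screened in titration against cruzain (1.5 nM) with 0.01% Triton X-100 to counter colloidal aggregation. Activity was the AMC fluorescence increase over 60 s after adding 2 uM Z-FR-AMC at pH 5.5.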
The depositor's hits bear a star; ? = inconclusive. The list is not random: actives were taken first. Their share in the collection is about 2.4%. Calls come from the whole dose curve; as a rule, active = well fitted curve in the direction sought with a large enough effect; inconclusive = small, poorly fitted or top-dose-only effect, or another doubt; inactive = no such curve, though single readings can be large; an effect the other way counts as inactive or inconclusive. Potency is the fitted concentration of half-maximal effect.

SMILES	Cruzain noTriton	Cruzain inh Det
COc1cccc(OC)c1-c1nn2c(-c3cc(-c4ccccc4)n[nH]3)nnc2s1	20µM*	1.78µM*
COc1ccc(-c2nnc(SCC(=O)Nc3cc(OC)ccc3OC)nc2-c2ccc(OC)cc2)cc1	?	-9.0%
CCOC(=O)c1c(C)c(-c2ccccc2)n(CC(=O)Nc2cccc(C)c2C)c1C	-2.4%	-0.6%
COc1ccc(C2(C(=O)Nc3nncs3)CCCC2)cc1	-2.5%	2.1%
N#C/C(=C\c1ccc(OCc2ccc(Cl)cc2Cl)cc1)c1nc2ccccc2[nH]1	-11.5%	2.3%
CCOc1ccc(-n2c(SCC(=O)Nc3ccc(OC)cc3)nc3c(c2=O)SCC3)cc1	-5.5%	-1.4%
COc1ccc2cc(/C=N/NC(=O)c3ccc(CN(c4cccc(Cl)c4Cl)S(C)(=O)=O)cc3)c(Cl)nc2c1	25.1µM*	-11.8%
COc1ccc(CCNC(=O)c2ccc(Cn3c(=O)c4ccccc4n(Cc4cccc(F)c4)c3=O)cc2)cc1OC	-3.7%	-2.5%
Cc1cc(Cc2cc(C)cc(C(C)(C)C)c2O)c(O)c(Cc2cc(C)cc(C(C)(C)C)c2O)c1	?	1.5%
CCOc1ccc(-c2nnc(SCC(=O)Nc3cccc(C#N)c3)o2)cc1	25.1µM*	25.1µM*
COCC1=C2c3ccccc3[C@@H]3CNC(=O)C3(C(=O)OC)C[C@@H]2n2c(=O)n(-c3ccccc3)c(=O)n2C1 (stereo partly drawn)	-0.9%	-0.9%
O=C1C2C3c4ccccc4C(c4ccccc43)[C@@H]2C(=O)N1c1nc(-c2ccccc2)cs1 (stereo partly drawn)	12.6µM*	-4.2%
O=C(NC(=S)Nc1ccc(NC(=O)c2cccs2)cc1)c1cc2ccccc2o1	?	-11.7%
CC(C)C(=O)Nc1nnc(SCC(=O)N2c3ccccc3CC2C)s1 (stereo not drawn)	31.6µM*	10µM*
CCOC(=O)c1c(N2C(=O)C3C4C=CC(O4)C3C2=O)sc2c1CCCC2 (stereo not drawn)	19.3%	5.6%
O=C1CC(=O)Nc2cc(S(=O)(=O)Nc3cccc(Br)c3)ccc2N1	-5.4%	-2.4%
CCn1cc2nc(SCc3cccc(OC)c3)n(Cc3ccc(Cl)cc3)c(=O)c2n1	?	0.7%
COc1ccccc1NS(=O)(=O)c1ccc(C)c(NC(=O)c2ccc(S(=O)(=O)N3CCCCCC3)cc2)c1	31.6µM*	-1.2%
CCOC(=O)c1sc(N(Cc2ccccc2)C(=O)COC(=O)c2ccc(O)cc2)nc1C	15.8µM*	-4.5%
CCOC(=O)Nc1ccc2c(CN3CCN(S(=O)(=O)c4ccccc4)CC3)cc(=O)oc2c1	12.6µM*	-0.6%
CCOc1ccc(N2C(=O)CS(=O)(=O)C23C(=O)N(Cc2cccc(Cl)c2)c2ccccc23)cc1 (stereo not drawn)	10µM*	-3.0%
CC(C)C[C@@H](CC(=O)N[C@@H](CCCN)CC(=O)N[C@@H]1CCNC[C@H]1C(=O)N[C@H](CC(=O)N[C@@H](CCC(=O)O)CC(=O)O)Cc1ccccc1)NC(=O)[C@@H]1CNCC[C@H]1N	8.1%	-0.7%
CC(C)c1ccc(NC(=O)CSC2=Nc3ccccc3C3=NC(CCC(=O)NCc4cccs4)C(=O)N23)cc1 (stereo not drawn)	3.9%	-3.5%
O=C(NCCCN1CCN(c2ccccc2)CC1)c1nnc(Cc2ccc(F)cc2)o1	8.3%	-1.9%
COc1ccc(S(=O)(=O)N2CCOCC2)cc1NC(=O)c1ccccc1-c1ccc(C(F)(F)F)cc1	?	-4.7%
SMILES	Cruzain noTriton	Cruzain inh Det
Cc1cccc(NC(=O)C2CCN(S(=O)(=O)c3ccc4[nH]c5c(c4c3)CCCCC5)CC2)c1	12.6µM*	0.9%
COc1ccc(/C=C(\C#N)C(=O)OCC(=O)NCc2ccc(Cl)cc2)cc1	?	-2.2%
O=C(Nc1nc(-c2ccc(S(=O)(=O)N3CCCC3)cc2)cs1)c1cccs1	-26.8%	-4.7%
Cc1nn(-c2ccccc2)c(N2CCCC2)c1/C=N/NC(=O)c1cc(-c2cccnc2)nc2ccccc12	24.1%	-6.8%
CCCOc1ccc(C(=O)Nc2ccc(N3CCN(C(C)=O)CC3)cc2)cc1	?	-3.5%
CC1=NN(c2nc(-c3ccc(Cl)cc3)cs2)C(=O)C1	7.94µM*	-18.7%
Cc1ccc(C)c(N(C)C(=O)C2CCN(S(=O)(=O)c3cccc4nsnc34)CC2)c1	5.0%	-1.5%
CC(C)n1cc(/C=C2/NC(=O)N(c3cccc(Cl)c3)C2=O)c2ccccc21	15.8µM*	-0.2%
CCCN(CCC)C(=O)Cn1c(=O)n(-c2ccccc2)c(=O)c2c3c(sc21)CCCC3	-6.9%	-2.5%
COc1ccc(-n2nc(C(=O)NCCc3ccc(OC)c(OC)c3)c3c4ccccc4n(C)c3c2=O)cc1Cl	-13.5%	-2.0%
COc1ccc(C2=C(C)C(=O)N(Cc3ccc(C(=O)NCc4ccc(C)cc4)cc3)S2(=O)=O)cc1	-15.7%	-7.0%
CCC(Cl)CC(Cl)C(Cl)C(Cl)C(Cl)C(C)Cl (stereo not drawn)	-18.9%	3.8%
CCn1c2ccccc2c2cc(NC(=O)c3ccc(C)c([N+](=O)[O-])c3)ccc21	25.1µM*	-2.7%
